The results in this text go back to PubChem BioAssay.

SMILES strings stand for the structures. Results filed as inconclusive are left out. For part of these data: Potency and affinity values are given separately. The source made the active and inactive calls.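 The calls were made as follows, unless noted: active = z-score of at least 1.8 in each of two replicates, scored against plate mean and spread of sample wells; inactive = the rest.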

The target in experiment [1] is ATP-dependent translocase ABCB1 (Homo sapiens) (UniProt P08183). Briefly: MDR1 (ABCB1) efflux transporter inhibition, cell-based (AID 377; in the data active = fluorescence slope change above about 50%). The settings on record: MDR1-expressing cells, fluorescent substrate accumulation slope; stronger effect = higher value; concentration not given here.
Experiment [2] is described as follows: polyglutamine-triggered caspase-3 activation inhibitors, cell-based (AID 1583). The settings on record: polyglutamine-induced caspase-3 activation, cell assay; stronger effect = higher value;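 tested at 10 µM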.
The nature of experiment [3]: suppressors of polyQ aggregation in yeast, 75Q-TubU reporter (AID 1593). The settings on record: Yeast 75Q polyglutamine aggregation reporter.
A short description of experiment [4]: rescue of polyQ-huntingtin neuronal dysfunction in worms, whole organism, C. elegans mechanosensory neurons, N-terminal huntingtin (AID 1599). The settings on record: touch response, stronger effect = higher value.
Experiment [5] can be described thus: inhibitors of mitochondrial cytochrome c release, biochemical, purified mitochondria (AID 1603).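 Also: mouse liver mitochondria challenged with calcium chloride; signal normalized to the plate average as 100%.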 To be noted: stronger effect = lower value.
Experiment [6] in a line: inhibitors of polyQ protein aggregation (AID 1604). To be noted: polyglutamine-induced protein aggregation inhibition assay; stronger effect = higher value; tested at 2.5 µM.
A short description of experiment [7]: enhancers of glutamate uptake in motor neurons, MN-1 cell line (AID 1612).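 Also: tested at 1 µM final; 0% = mean of DMSO vehicle wells on each plate; positive means more glutamate uptake than control and negative means less.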 To be noted: MN-1 motor neuron cells, stronger effect = higher value.
Experiment [8] can be described thus: reducers of polyQ inclusions in PC12 cells, cell-based, NGF-treated PC12, GFPQ80 (AID 1614).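 Also: lower means fewer inclusions and 0 means no inclusions at all.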 The settings on record: PC12 NGF-treated GFP-polyQ80 inclusion reduction.
Experiment [9] in a line: suppressors of polyglutamine aggregation in yeast, 75Q-TubH (AID 1616). The settings on record: S. cerevisiae 75Q-TubH polyglutamine aggregation suppression; stronger effect = higher value.
In experiment [10] the target is Huntingtin (Homo sapiens) (UniProt P42858). Kind of experiment: inhibitors of mutant Htt aggregation in vitro, dose response, QA1 (AID 1584). To be noted: in vitro mutant huntingtin aggregation assay; confirmation test; at 10 µM; stronger effect = lower value.
The nature of experiment [11]: protection against mutant huntingtin cytotoxicity, PC12 cells, LDH release (AID 1610). The settings on record: PC12 mutant huntingtin toxicity, final LDH at 4 uM, stronger effect = lower value.
The nature of experiment [12]: protection of motor neurons from glutamate death, cell-based, TUNEL DNA degradation staining, MNGlu (AID 1594; call rule not given here). To be noted: glutamate-induced death, at 1 µM, stronger effect = higher value.
The nature of experiment [13]: viability rescue of complex I mutant cybrids, primary screen, cell-based, galactose medium, ATP luminescence (AID 1645843).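 Also: positive z means more ATP and so rescue of galactose-driven cybrid death.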 The settings on record: complex I mutant cybrid cells, 72 h, stronger effect = higher value.

Sequence of ATP-dependent translocase ABCB1 (Homo sapiens) (P08183 whole entry, looked up): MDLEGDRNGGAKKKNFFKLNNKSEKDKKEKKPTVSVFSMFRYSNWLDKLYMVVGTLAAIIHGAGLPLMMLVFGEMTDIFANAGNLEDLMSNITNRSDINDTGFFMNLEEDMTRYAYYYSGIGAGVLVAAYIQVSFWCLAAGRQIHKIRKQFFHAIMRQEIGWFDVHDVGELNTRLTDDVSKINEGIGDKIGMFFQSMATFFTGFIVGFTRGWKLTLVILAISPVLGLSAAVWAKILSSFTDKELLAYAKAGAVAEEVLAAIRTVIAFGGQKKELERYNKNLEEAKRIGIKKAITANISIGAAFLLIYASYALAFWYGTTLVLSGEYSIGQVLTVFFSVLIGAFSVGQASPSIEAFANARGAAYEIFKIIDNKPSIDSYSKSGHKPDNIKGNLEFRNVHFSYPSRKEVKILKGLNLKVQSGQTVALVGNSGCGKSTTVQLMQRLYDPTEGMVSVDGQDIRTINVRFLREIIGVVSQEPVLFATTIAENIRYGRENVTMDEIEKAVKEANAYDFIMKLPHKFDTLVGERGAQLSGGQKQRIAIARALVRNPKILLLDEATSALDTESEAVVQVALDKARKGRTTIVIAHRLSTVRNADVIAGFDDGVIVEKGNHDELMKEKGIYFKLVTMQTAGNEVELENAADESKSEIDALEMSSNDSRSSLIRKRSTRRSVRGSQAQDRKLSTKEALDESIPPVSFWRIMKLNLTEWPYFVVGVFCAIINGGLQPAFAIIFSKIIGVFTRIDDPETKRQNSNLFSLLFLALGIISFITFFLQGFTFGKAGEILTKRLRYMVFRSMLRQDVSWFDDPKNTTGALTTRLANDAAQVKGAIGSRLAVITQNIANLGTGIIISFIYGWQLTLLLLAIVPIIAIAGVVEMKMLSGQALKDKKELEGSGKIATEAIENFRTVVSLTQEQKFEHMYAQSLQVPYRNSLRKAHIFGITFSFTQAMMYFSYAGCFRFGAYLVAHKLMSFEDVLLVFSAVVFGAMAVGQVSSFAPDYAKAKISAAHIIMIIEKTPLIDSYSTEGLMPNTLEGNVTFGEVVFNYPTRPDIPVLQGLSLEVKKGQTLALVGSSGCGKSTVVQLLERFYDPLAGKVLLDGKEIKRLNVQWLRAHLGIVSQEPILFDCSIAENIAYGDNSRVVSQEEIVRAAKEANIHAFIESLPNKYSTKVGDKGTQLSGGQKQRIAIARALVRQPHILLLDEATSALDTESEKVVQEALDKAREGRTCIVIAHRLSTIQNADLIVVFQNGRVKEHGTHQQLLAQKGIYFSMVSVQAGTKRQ
Sequence of Huntingtin (Homo sapiens) (P42858 whole entry, looked up): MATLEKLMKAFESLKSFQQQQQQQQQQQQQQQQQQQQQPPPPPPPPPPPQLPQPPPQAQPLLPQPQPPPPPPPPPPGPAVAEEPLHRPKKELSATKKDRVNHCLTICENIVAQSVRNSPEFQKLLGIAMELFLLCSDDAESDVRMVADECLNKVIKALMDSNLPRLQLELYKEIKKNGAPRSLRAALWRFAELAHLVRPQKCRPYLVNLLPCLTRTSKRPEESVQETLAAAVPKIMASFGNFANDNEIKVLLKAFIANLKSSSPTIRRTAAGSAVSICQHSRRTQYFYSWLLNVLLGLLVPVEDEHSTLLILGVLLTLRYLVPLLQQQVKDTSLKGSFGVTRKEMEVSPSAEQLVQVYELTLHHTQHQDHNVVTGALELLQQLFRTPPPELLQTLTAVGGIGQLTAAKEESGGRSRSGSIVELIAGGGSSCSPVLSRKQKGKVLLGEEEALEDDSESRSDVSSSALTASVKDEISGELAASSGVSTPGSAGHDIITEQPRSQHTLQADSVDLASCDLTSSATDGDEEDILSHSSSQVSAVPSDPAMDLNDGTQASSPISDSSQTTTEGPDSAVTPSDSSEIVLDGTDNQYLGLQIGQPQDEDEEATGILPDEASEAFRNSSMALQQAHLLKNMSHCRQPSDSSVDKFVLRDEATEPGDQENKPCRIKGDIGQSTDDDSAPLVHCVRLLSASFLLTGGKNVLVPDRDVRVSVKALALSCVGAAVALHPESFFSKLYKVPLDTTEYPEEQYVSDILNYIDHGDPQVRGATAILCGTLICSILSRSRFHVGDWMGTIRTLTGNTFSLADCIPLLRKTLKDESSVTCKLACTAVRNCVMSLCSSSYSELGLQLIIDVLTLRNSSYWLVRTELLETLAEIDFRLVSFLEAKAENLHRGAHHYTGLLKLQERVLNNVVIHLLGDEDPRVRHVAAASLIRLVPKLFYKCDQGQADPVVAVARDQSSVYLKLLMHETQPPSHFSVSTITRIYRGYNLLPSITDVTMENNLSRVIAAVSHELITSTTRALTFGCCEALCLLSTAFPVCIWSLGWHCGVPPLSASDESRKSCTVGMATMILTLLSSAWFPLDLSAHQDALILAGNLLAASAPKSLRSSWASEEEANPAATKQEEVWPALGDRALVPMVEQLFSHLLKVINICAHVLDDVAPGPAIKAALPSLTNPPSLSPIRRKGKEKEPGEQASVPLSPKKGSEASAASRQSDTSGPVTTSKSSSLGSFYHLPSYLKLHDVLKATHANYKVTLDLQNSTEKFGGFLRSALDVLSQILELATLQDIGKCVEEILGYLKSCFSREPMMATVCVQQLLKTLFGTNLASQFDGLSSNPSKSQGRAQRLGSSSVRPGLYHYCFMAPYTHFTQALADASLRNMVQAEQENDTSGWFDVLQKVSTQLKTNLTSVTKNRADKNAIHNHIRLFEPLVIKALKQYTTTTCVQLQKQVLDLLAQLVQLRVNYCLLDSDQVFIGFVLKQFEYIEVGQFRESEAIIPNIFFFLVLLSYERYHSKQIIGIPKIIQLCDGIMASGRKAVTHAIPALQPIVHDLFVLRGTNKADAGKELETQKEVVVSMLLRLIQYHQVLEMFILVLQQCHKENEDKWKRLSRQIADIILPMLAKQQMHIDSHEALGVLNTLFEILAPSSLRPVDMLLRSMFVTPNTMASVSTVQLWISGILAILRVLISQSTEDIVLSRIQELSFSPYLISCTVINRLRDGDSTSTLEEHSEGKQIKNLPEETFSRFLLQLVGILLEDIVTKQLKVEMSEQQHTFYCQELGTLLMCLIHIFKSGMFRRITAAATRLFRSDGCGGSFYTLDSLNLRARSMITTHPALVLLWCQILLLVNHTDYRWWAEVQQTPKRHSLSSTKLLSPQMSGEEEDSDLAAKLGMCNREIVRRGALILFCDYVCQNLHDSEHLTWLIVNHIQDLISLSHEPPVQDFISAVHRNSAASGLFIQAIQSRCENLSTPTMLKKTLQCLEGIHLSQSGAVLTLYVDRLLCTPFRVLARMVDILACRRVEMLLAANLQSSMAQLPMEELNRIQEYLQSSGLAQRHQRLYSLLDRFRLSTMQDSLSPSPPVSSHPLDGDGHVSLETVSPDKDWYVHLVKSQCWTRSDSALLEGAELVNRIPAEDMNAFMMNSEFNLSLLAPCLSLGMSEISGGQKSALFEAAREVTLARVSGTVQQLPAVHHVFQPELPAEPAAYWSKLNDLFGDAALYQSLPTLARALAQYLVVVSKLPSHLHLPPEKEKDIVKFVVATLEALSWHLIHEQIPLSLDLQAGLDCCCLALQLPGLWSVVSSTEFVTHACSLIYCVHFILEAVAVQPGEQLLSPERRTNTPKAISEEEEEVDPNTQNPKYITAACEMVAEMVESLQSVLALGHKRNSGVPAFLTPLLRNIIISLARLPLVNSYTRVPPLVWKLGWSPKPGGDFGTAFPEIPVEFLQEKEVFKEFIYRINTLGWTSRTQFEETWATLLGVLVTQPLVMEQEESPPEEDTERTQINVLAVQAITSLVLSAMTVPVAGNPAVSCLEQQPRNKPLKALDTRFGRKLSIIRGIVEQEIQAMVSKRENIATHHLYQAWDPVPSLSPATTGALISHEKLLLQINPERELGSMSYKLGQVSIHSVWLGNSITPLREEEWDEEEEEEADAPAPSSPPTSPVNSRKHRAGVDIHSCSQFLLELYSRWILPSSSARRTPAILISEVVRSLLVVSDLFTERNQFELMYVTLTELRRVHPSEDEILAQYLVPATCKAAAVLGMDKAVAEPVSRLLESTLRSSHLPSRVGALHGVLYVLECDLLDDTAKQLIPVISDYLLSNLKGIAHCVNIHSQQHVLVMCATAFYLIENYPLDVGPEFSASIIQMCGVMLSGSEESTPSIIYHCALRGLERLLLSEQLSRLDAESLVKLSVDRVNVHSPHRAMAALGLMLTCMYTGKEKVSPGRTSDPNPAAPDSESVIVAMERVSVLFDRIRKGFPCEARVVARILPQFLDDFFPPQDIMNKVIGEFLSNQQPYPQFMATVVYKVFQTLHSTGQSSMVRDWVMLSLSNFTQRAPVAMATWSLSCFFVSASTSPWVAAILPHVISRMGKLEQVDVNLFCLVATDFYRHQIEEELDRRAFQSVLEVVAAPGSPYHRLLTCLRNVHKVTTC

Turning to `CCNC(C)Cc1cccc(C(F)(F)F)c1` (stereo not given), the fluorescence slope change in [1] is 23.3% (inactive). Also, in [2], the inhibition (usually the relative decrease from the control value, in per cent) was -12%. Moreover, in [3], the score amounted to 1.17. The molecule further displayed a rescue above control in experiment [4] of -3.67. Also, the cytochrome c release ratio in [5] is 0.91. In addition, the inhibition of aggregation in experiment [6] worked out at 15.7%. In addition, in experiment [7], the glutamate uptake change was -14.9%. The inclusion score in experiment [8] stood at 2. Besides, the aggregation suppression score in experiment [9] was 1.24.

`CCC1(CCC(C)C)C(=O)NC(=O)NC1=O`: the inhibition in experiment [2] stood at 6.77%. The molecule further showed a score in experiment [3] of 1.7. The molecule further displayed a rescue above control in experiment [4] of 0.92. In experiment [5], the cytochrome c release ratio was found to be 0.96. In addition, the inhibition of aggregation in experiment [6] is 40.1%. Moreover, in experiment [7], the glutamate uptake change was -7.2%. Moreover, the inclusion score in [8] was determined as 2. Moreover, the aggregation suppression score in experiment [9] was 1.35.

In the case of `CNC(C)Cc1ccc2c(c1)OCO2` (stereo not given), the inhibition in experiment [2] was -3.07%. Further, the score in experiment [3] came out at 0.95. Moreover, in [4], the rescue above control is -0.64. In [5], the cytochrome c release ratio was 0.84. Moreover, the inhibition of aggregation in experiment [6] turned out to be 0.68%. Further, in [7], the glutamate uptake change was -3.54%. The molecule further yielded an inclusion score in [8] of 2. The aggregation suppression score in experiment [9] turned out to be 1.38.

Turning to `CN1CC[C@]23c4c5ccc(O)c4O[C@H]2C(=O)CCC3[C@H]1C5` (stereo not given in full), the inhibition in experiment [2] worked out at 7.55%. The molecule further yielded a score in experiment [3] of 1.13. This molecule also had a rescue above control in experiment [4] of -11.3. In experiment [5], the cytochrome c release ratio worked out at 1.11. For the same molecule, the inhibition of aggregation in [6] is -0.68%. In addition, the glutamate uptake change in [7] turned out to be 20.7%. For the same molecule, the inclusion score in experiment [8] was 2. Further, in [9], the aggregation suppression score stood at 1.27.

For the molecule `CNC1(c2ccccc2Cl)CCCCC1=O` (stereo not given), in [2], the inhibition worked out at 12.3%. In experiment [3], this molecule had a score of 1.43. The rescue above control in experiment [4] was -2.24. In experiment [5], the cytochrome c release ratio was 1.27. Also, the inhibition of aggregation in experiment [6] came to 3.17%. The glutamate uptake change in [7] was -3.45%. In [8], this molecule showed an inclusion score of 2. Besides, the aggregation suppression score in experiment [9] stood at 1.36.

In the case of `COc1cc(CCN)cc(OC)c1OC`, the inhibition in experiment [2] was 8.49%. This molecule also registered a score in experiment [3] of 1.47. The rescue above control in [4] was -5.41. The cytochrome c release ratio in [5] was 0.91. Moreover, the inhibition of aggregation in [6] worked out at 22.4%. In experiment [7], the glutamate uptake change was -3.12%. The same molecule showed an inclusion score in experiment [8] of 2. Further, in experiment [9], the aggregation suppression score amounted to 1.23.

For the molecule `C[C@@]1(C(=O)O)CC[C@]2(C)CC[C@]3(C)C4=CC=C5C=C(O)C(=O)C=C5[C@]4(C)CC[C@@]3(C)[C@@H]2C1`, the aggregation ratio in [10] was determined as 0.487. The molecule also gave a score in experiment [3] of 1.77. Further, the cytochrome c release ratio in experiment [5] is 3.7. Also, the inhibition of aggregation in experiment [6] worked out at 11.8%. This molecule displayed a normalised LDH release in [11] of 0.996. Also, the glutamate uptake change in experiment [7] was -13.4%. Also, in [9], the aggregation suppression score worked out at 1.23.

Turning to `CC[C@H]1C(=O)OC[C@@H]1Cc1cccn1C`, the inhibition in experiment [2] was -1.44%. The score in experiment [3] turned out to be 1.44. Moreover, the rescue above control in [4] turned out to be 2.37. The cytochrome c release ratio in [5] turned out to be 0.94. The inhibition of aggregation in experiment [6] came to 42.5%. Also, the glutamate uptake change in experiment [7] was 10.3%. In [8], this molecule registered an inclusion score of 2. The molecule further yielded an aggregation suppression score in [9] of 1.24.

For the molecule `O=C1CN=C(c2ccccc2)c2cc(Cl)ccc2N1`, the inhibition in [2] was 6.42%. In experiment [3], this molecule gave a score of 1.16. Further, in experiment [12], the protection was 38% (active). The molecule also registered a rescue above control in experiment [4] of 2.8. The cytochrome c release ratio in experiment [5] amounted to 0.98. For the same molecule, the inhibition of aggregation in [6] is 2.04%. In experiment [7], the glutamate uptake change was -20.9%. For the same molecule, in [8], the inclusion score was determined as 2. The same molecule returned an aggregation suppression score in experiment [9] of 1.12.

Turning to `CNC(C)Cc1ccccc1` (stereo not given), the inhibition in experiment [2] stood at 4.94%. This molecule also displayed a score in experiment [3] of 1.26. The rescue above control in [4] was 3.06. In experiment [5], the cytochrome c release ratio was determined as 0.97. In addition, the inhibition of aggregation in [6] was -0.68%. For the same molecule, the glutamate uptake change in experiment [7] was determined as 6.37%. Besides, the inclusion score in experiment [8] came to 2. In experiment [9], this molecule yielded an aggregation suppression score of 1.49.

For the molecule `CCCCCc1cc(O)c2c(c1)OC(C)(C)C1CC=C(C)CC21` (stereo not given), the inhibition in experiment [2] turned out to be 13.2%. This molecule gave a score in experiment [3] of -0.66. Also, the rescue above control in experiment [4] was -4.34. Also, the cytochrome c release ratio in [5] is 1.71. The inhibition of aggregation in experiment [6] was 42.9%. The normalised LDH release in [11] stood at 0.999. Moreover, the glutamate uptake change in [7] was -49.9%. Further, the aggregation suppression score in experiment [9] was 0.105.

With `CC(CCCC(C)(C)O)NC(C)Cc1ccccc1F` (stereo not given), the z-score in experiment [13] is -0.515 (inactive).
